In all, about 5,500 compounds went through this assay and about 2,000 (36%) were called active. Not shown: some 18% with an inconclusive outcome. Rule as the data show it: active = normalized growth mostly below about 0.91 (no sharp cut-off); inconclusive = no clear call, values can overlap the other calls; inactive = mostly above about 0.92. This is one part of the list.
Test: chemical genetic growth profiling, strain panel (AID 1159580);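 also: tested at 20 µM; growth read once vehicle control cultures reached saturation at 30 °C; 1 = growth at the plate median or of vehicle wells; lower values mean less growth of the strain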
Conditions: growth OD
[1] = S. cerevisiae deletion strains, locus YDL101C, strain DUN1, hits give low values
[2] = S. cerevisiae deletion strains, locus YHR030C, strain SLT2, hits give low values
[3] = S. cerevisiae deletion strains, locus YAL013W, strain DEP1, hits give low values
[4] = S. cerevisiae deletion strains, locus YDR150W, strain NUM1, hits give low values
[5] = S. cerevisiae deletion strains, locus YGR078C, strain PAC10, hits give low values
[6] = S. cerevisiae deletion strains, locus YJR075W, strain HOC1, hits give low values
[7] = S. cerevisiae deletion strains, locus YNL322C, strain KRE1, hits give low values
[8] = S. cerevisiae deletion strains, locus YPL241C, strain CIN2, hits give low values

Measured: normalized growth

O=C1/C(=C/c2c[nH]c3ccccc23)CSc2ccccc21
inactive: S. cerevisiae deletion strains, locus YAR019C, strain CDC15, hits give low values 0.989 | S. cerevisiae deletion strains, locus YBL105C, strain PKC1, hits give low values 0.975 | S. cerevisiae deletion strains, locus YBR135W, strain CKS1, hits give low values 0.981 | S. cerevisiae deletion strains, locus YBR136W, strain MEC1, hits give low values 0.966 | S. cerevisiae deletion strains, locus YBR160W, strain CDC28, hits give low values 0.99 | S. cerevisiae deletion strains, locus YDL017W, strain CDC7, hits give low values 0.983 | S. cerevisiae deletion strains, locus YDL028C, strain MPS1, hits give low values 0.979 | [1] 0.98 | S. cerevisiae deletion strains, locus YDL108W, strain KIN28, hits give low values 0.987 | S. cerevisiae deletion strains, locus YDL132W, strain cdc53, hits give low values 0.99 | S. cerevisiae deletion strains, locus YDL214C, strain PRR2, hits give low values 0.938 | S. cerevisiae deletion strains, locus YDR052C, strain DBF4, hits give low values 0.985 | S. cerevisiae deletion strains, locus YDR054C, strain cdc34, hits give low values 0.987 | S. cerevisiae deletion strains, locus YDR226W, strain ADK1, hits give low values 0.983 | S. cerevisiae deletion strains, locus YDR477W, strain SNF1, hits give low values 0.961 | S. cerevisiae deletion strains, locus YER123W, strain YCK3, hits give low values 0.906 | S. cerevisiae deletion strains, locus YER133W, strain GLC7, hits give low values 0.948 | S. cerevisiae deletion strains, locus YFL009W, strain cdc4, hits give low values 0.988 | S. cerevisiae deletion strains, locus YFL029C, strain CAK1, hits give low values 0.988 | S. cerevisiae deletion strains, locus YFR003C, strain YPI1, hits give low values 0.987 | S. cerevisiae deletion strains, locus YFR019W, strain FAB1, hits give low values 0.973 | S. cerevisiae deletion strains, locus YFR028C, strain CDC14, hits give low values 0.98 | S. cerevisiae deletion strains, locus YGR040W, strain KSS1, hits give low values 0.947 | S. cerevisiae deletion strains, locus YGR052W, strain FMP48, hits give low values 1.04 | S. cerevisiae deletion strains, locus YGR092W, strain DBF2, hits give low values 0.945 | [2] 1.07 | S. cerevisiae deletion strains, locus YHR079C, strain IRE1, hits give low values 1.06 | S. cerevisiae deletion strains, locus YHR082C, strain KSP1, hits give low values 1.01 | S. cerevisiae deletion strains, locus YHR205W, strain SCH9, hits give low values 0.957 | S. cerevisiae deletion strains, locus YIL147C, strain SLN1, hits give low values 0.965 | S. cerevisiae deletion strains, locus YJL095W, strain BCK1, hits give low values 1.02 | S. cerevisiae deletion strains, locus YJL128C, strain PBS2, hits give low values 0.944 | S. cerevisiae deletion strains, locus YJL157C, strain FAR1, hits give low values 0.943 | S. cerevisiae deletion strains, locus YJR016C, strain ILV3, hits give low values 0.98 | S. cerevisiae deletion strains, locus YJR066W, strain TOR1 (second series), hits give low values 0.913 | S. cerevisiae deletion strains, locus YJR066W, strain TOR1, hits give low values 1.03 | S. cerevisiae deletion strains, locus YKL048C, strain ELM1, hits give low values 0.949 | S. cerevisiae deletion strains, locus YKL067W, strain YNK1, hits give low values 0.964 | S. cerevisiae deletion strains, locus YKL101W, strain HSL1, hits give low values 0.945 | S. cerevisiae deletion strains, locus YKL193C, strain SDS22, hits give low values 0.984 | S. cerevisiae deletion strains, locus YKL203C, strain TOR2, hits give low values 1.02 | S. cerevisiae deletion strains, locus YLR113W, strain HOG1, hits give low values 1.05 | S. cerevisiae deletion strains, locus YLR133W, strain CKI1, hits give low values 0.975 | S. cerevisiae deletion strains, locus YLR403W, strain SFP1, hits give low values 0.942 | S. cerevisiae deletion strains, locus YML070W, strain DAK1, hits give low values 0.944 | S. cerevisiae deletion strains, locus YMR001C, strain CDC5, hits give low values 0.976 | S. cerevisiae deletion strains, locus YMR205C, strain PFK2 (second series), hits give low values 0.979 | S. cerevisiae deletion strains, locus YMR277W, strain FCP1, hits give low values 0.983 | S. cerevisiae deletion strains, locus YNL006W, strain LST8, hits give low values 0.993 | S. cerevisiae deletion strains, locus YNL020C, strain ARK1, hits give low values 0.948 | S. cerevisiae deletion strains, locus YNL161W, strain CBK1, hits give low values 0.991 | S. cerevisiae deletion strains, locus YNL183C, strain NPR1, hits give low values 1.05 | S. cerevisiae deletion strains, locus YNL207W, strain RIO2, hits give low values 0.997 | S. cerevisiae deletion strains, locus YNL222W, strain SSU72, hits give low values 0.982 | S. cerevisiae deletion strains, locus YNL307C, strain MCK1 (second series), hits give low values 0.995 | S. cerevisiae deletion strains, locus YOL078W, strain AVO1, hits give low values 0.994 | S. cerevisiae deletion strains, locus YOL136C, strain PFK27, hits give low values 0.931 | S. cerevisiae deletion strains, locus YOR061W, strain CKA2, hits give low values 0.958 | S. cerevisiae deletion strains, locus YOR119C, strain RIO1, hits give low values 0.982 | S. cerevisiae deletion strains, locus YOR231W, strain MKK1, hits give low values 1.05 | S. cerevisiae deletion strains, locus YOR329C, strain SCD5, hits give low values 0.99 | S. cerevisiae deletion strains, locus YPL031C, strain PHO85, hits give low values 0.947 | S. cerevisiae deletion strains, locus YPL153C, strain RAD53, hits give low values 0.924 | S. cerevisiae deletion strains, locus YPL204W, strain HRR25, hits give low values 0.928 | S. cerevisiae deletion strains, locus YPL209C, strain IPL1, hits give low values 0.989 | S. cerevisiae deletion strains, locus YPL256C, strain CLN2, hits give low values 1.04 | S. cerevisiae deletion strains, locus YPR025C, strain CCL1, hits give low values 0.986 | S. cerevisiae deletion strains, locus YPR106W, strain ISR1, hits give low values 0.978 | S. cerevisiae deletion strains, locus YPR111W, strain DBF20, hits give low values 0.979 | S. cerevisiae deletion strains, strain NNK1, hits give low values 0.98 | S. cerevisiae deletion strains, strain TSCII, hits give low values 0.984

O=C1NC(=S)NC(=O)C1=Cc1cccc2ccccc12
inactive: [3] 0.975 | S. cerevisiae deletion strains, locus YBR229C, strain ROT2, hits give low values 0.989 | S. cerevisiae deletion strains, locus YCL061C, strain MRC1, hits give low values 0.97 | [1] 0.963 | [4] 0.891 | S. cerevisiae deletion strains, locus YEL061C, strain CIN8, hits give low values 0.976 | [5] 0.976 | [2] 0.709 | S. cerevisiae deletion strains, locus YHR087W, strain rtc3, hits give low values 0.913 | [6] 0.928 | S. cerevisiae deletion strains, locus YKL190W, strain CNB1, hits give low values 1 | S. cerevisiae deletion strains, locus YLR039C, strain RIC1, hits give low values 0.841 | S. cerevisiae deletion strains, locus YLR058C, strain SHM2 (second series), hits give low values 0.99 | S. cerevisiae deletion strains, locus YLR085C, strain ARP6, hits give low values 0.907 | S. cerevisiae deletion strains, locus YLR262C, strain YPT6, hits give low values 0.879 | S. cerevisiae deletion strains, locus YML094W, strain GIM5, hits give low values 0.954 | S. cerevisiae deletion strains, locus YMR219W, strain ESC1, hits give low values 0.985 | S. cerevisiae deletion strains, locus YMR263W, strain SAP30, hits give low values 0.93 | S. cerevisiae deletion strains, locus YNL128W, strain TEP1, hits give low values 0.991 | S. cerevisiae deletion strains, locus YNL153C, strain GIM3, hits give low values 0.979 | S. cerevisiae deletion strains, locus YNL298W, strain CLA4 (second series), hits give low values 0.995 | [7] 0.986 | S. cerevisiae deletion strains, locus YNR030W, strain Alg12, hits give low values 0.988 | S. cerevisiae deletion strains, locus YPL055C, strain LGE1, hits give low values 0.92 | [8] 0.983 | S. cerevisiae deletion strains, locus YPR135W, strain CTF4, hits give low values 0.806 | S. cerevisiae strains, strain wild type, hits give low values 0.998

N#C/C(=C\c1c[nH]c2ccccc12)C(=O)c1ccc(O)c(O)c1
inactive: [3] 1.02 | S. cerevisiae deletion strains, locus YAL040C, strain CLN3, hits give low values 0.987 | S. cerevisiae deletion strains, locus YCL061C, strain MRC1 (second series), hits give low values 1.02 | [4] 1.01 | S. cerevisiae deletion strains, locus YDR363W, strain ESC2, hits give low values 1.03 | S. cerevisiae deletion strains, locus YER002W, strain NOP16, hits give low values 1.01 | [5] 1.02 | [6] 0.996 | S. cerevisiae deletion strains, locus YMR307W, strain GAS1, hits give low values 1.03 | S. cerevisiae deletion strains, locus YNL175C, strain NOP13, hits give low values 1 | S. cerevisiae deletion strains, locus YNL197C, strain WHI3, hits give low values 1.02 | S. cerevisiae deletion strains, locus YNL224C, strain SQS1, hits give low values 1 | [7] 1 | S. cerevisiae deletion strains, locus YOR083W, strain WHI5 (second series), hits give low values 0.973 | [8] 1.02

Source: PubChem BioAssay AID1159580 (chemical genetic matrix, 2015)
